# Source: PubChem BioAssay (EPA / NIEHS)
# Some compounds were tested as several samples or in several runs, with calls that do not always agree. Active and inactive are the calls of the source. How the source made its calls: active means hit-call score of the fitted dose curve at least 0.9, where 1 is the maximum; inactive means score below 0.9.
# Read-out: CD90, THY1 (gene 7070)
# Test: BSK_BF4T_CD90: BioMAP Diversity Plus: BF4T Assay for CD90 Biomarker Activity (AID 2284262)
# Details: primary human bronchial epithelial cells with fibroblasts
# Protocol: BSK_BF4T is a cell-based, multiplexed-readout assay that uses bronchial epithelial cells and dermal fibroblasts, a human vascular primary cell, with measurements taken at 24 hours after chemical dosing in a microplate: 96-well plate.BSK_BF4T_CD90 is an assay component measured in the BSK_BF4T assay. It measures CD90 antibody related to regulation of gene expression using ELISA technology.Data from the assay component BSK_BF4T_CD90 was analyzed at the endpoint, BSK_BF4T_CD90, in the positive analysis fitting direction relative to DMSO as the negative control and baseline of activity. Using a type of binding reporter, gain or loss-of-signal activity can be used to understand protein changes. To generalize the intended target to other relatable targets, this assay endpoint is annotated to the 'cytokine' intended target family, where the subfamily is 'inflammatory factor'.
# The levels of cell surface (or secreted, indicated by the prefix "s") biomarker endpoints were measured by ELISA. Overt cytotoxicity to cells in confluent adherent cultures (all systems other than the BT system) was assessed by measuring total protein levels using sulforhodamine B (SRB) staining in parallel cultures at the time of biomarker measurements, indicated as SRB endpoints. For proliferation assays for adherent cell types, individual cell types are cultured at sub-confluence and relative cell numbers quantified by SRB staining at time points optimized for each system (48 h: 3C and CASM3C systems; 72 h: BT and HDF3CGF systems; 96 h: SAg system). SRB was performed by staining cells with 0.1% SRB after fixation with 10% TCA and reading wells at 560 nm.Viability and proliferation of PBMC (T cells) was quantified by Alamar Blue reduction for the SAg and BT systems. For PBMC viability (referred to as PBMC Cytotoxicity within the assay endpoint names), cells were plated (75,000/well in a 96-well plate) and then chemical samples added for 1 h before addition of activators, SEB and TSST-1 (20 ng/mL final concentration each). Cells were incubated for 90 h. Then, Alamar Blue (20 uL/well) (Invitrogen, Cat DAL1100) was added for 6 h, and the plates were read with a fluorescence microplate reader at 546/580 nm (excitation/emission). For PBMC proliferation, cells were plated and activated as above but incubated for only 16 h prior to addition of Alamar Blue. Plates were read after 6 h.
SMILES,outcome,AC50
OCC(O)CC(F)(F)C(F)(F)C(F)(F)C(F)(F)F (stereo not given),inactive,–
O=C(O)CCC(F)(F)C(F)(F)C(F)(F)F,inactive,–
O=C(F)C1(F)C(F)(F)C(F)(F)C(F)(F)C(F)(F)C1(F)F,inactive,–
O=S(=O)(O)CCC(F)(F)C(F)(F)C(F)(F)C(F)(F)F,inactive,–
C=CC(=O)OCC(F)(F)C(F)(F)C(F)(F)COC(=O)C=C,inactive,8.59 µM (active)
OC(O)C(F)(F)C(F)(F)F,inactive,–
OCC(F)(F)C(F)(F)C(F)(F)CO,inactive,–
OCCCCC(F)(F)C(F)(F)C(F)(F)C(F)(F)F,inactive,–
C=CC(=O)OCCC(F)(F)C(F)(F)C(F)(F)C(F)(F)F,inactive,–
OCC(F)(F)C(F)(F)C(F)(F)C(F)(F)C(F)(F)C(F)(F)C(F)(F)C(F)(F)CO,inactive,–
O=S(=O)(OCC(F)(F)F)C(F)(F)C(F)(F)C(F)(F)C(F)(F)F,inactive,–
FC(F)(F)C(F)(F)C(F)(F)C(F)(F)C(F)(F)C(F)(F)C(F)(F)CCI,inactive,–
FC(F)(F)C(F)(F)C(F)(F)CC1CO1 (stereo not given),inactive,–
O=C(Cl)C(F)(F)C(F)(F)C(F)(F)C(F)(F)C(F)(F)C(F)(F)F,inactive,–
C[Si](Cl)(Cl)CCC(F)(F)C(F)(F)C(F)(F)C(F)(F)C(F)(F)C(F)(F)F,inactive,–
NCC(F)(F)C(F)(F)C(F)(F)C(F)(F)C(F)(F)C(F)(F)C(F)(F)C(F)(F)F,inactive,–
O=S(=O)(O)CCC(F)(F)C(F)(F)C(F)(F)C(F)(F)C(F)(F)C(F)(F)C(F)(F)C(F)(F)F,inactive,–
CCN(CCO)S(=O)(=O)C(F)(F)C(F)(F)C(F)(F)C(F)(F)C(F)(F)C(F)(F)C(F)(F)C(F)(F)F,inactive,–
OCC(O)CC(F)(F)C(F)(F)C(F)(F)C(F)(F)C(F)(F)C(F)(F)C(F)(F)C(F)(F)F (stereo not given),inactive,–
C=CC(=O)OCC(F)(F)C(F)(F)C(F)(F)C(F)(F)C(F)(F)C(F)(F)C(F)(F)C(F)F,inactive,–

SMILES,outcome,AC50
O=C(O)C(F)(F)OC(F)(F)C(F)(F)OC(F)(F)C(F)(F)OC(F)(F)F,inactive,–
NS(=O)(=O)C(F)(F)C(F)(F)C(F)(F)C(F)(F)C(F)(F)C(F)(F)F,inactive,–
OCC(F)(F)C(F)(F)C(F)(F)C(F)(F)C(F)(F)C(F)(F)CO,inactive,–
O=S(=O)(Cl)C(F)(F)C(F)(F)C(F)(F)C(F)(F)C(F)(F)C(F)(F)C(F)(F)C(F)(F)F,inactive,–
O=C(O)CCC(F)(F)C(F)(F)C(F)(F)C(F)(F)C(F)(F)C(F)(F)C(F)(F)F,inactive,–
O=C(O)C(F)(F)C(F)(F)C(F)(F)OC(F)(F)F,inactive,–
NC(O)(C(F)(F)F)C(F)(F)F,inactive,–
O=C(O)C(F)(F)C(F)(F)C(F)(F)C(=O)O,inactive,–
CCOC(=O)CC(=O)C(F)(F)C(F)(F)F,inactive,–
NCC(F)(F)C(F)(F)C(F)(F)C(F)(F)C(F)(F)C(F)(F)F,inactive,–
O=C(Cl)C(F)(F)C(F)(F)C(F)(F)C(F)(F)C(F)(F)C(F)(F)C(F)(F)F,inactive,–
O=C(O)C(F)(F)C(F)(F)C(F)(F)OC(F)(C(F)(F)F)C(F)(F)F,inactive,–
COC(F)(C(F)F)C(F)(F)F (stereo not given),inactive,–
FC(F)(F)C(F)(F)C(F)(F)C(F)(F)C(F)(F)C(F)(F)CC[Si](Cl)(Cl)Cl,inactive,–
O=C(O)C(F)(F)C(F)(F)C(F)(F)C(F)(F)C(F)(F)C(F)(F)C(F)F,inactive,–
NC(=O)C(F)(F)C(F)(F)C(F)(F)C(F)(F)C(F)(F)C(F)(F)C(F)(F)F,inactive,–
NC(=O)C(F)(F)C(F)(F)C(F)(F)C(F)(F)C(N)=O,inactive,–
NC(=O)C(F)(F)C(F)(F)C(F)(F)F,inactive,–
CNS(=O)(=O)C(F)(F)C(F)(F)C(F)(F)C(F)(F)C(F)(F)C(F)(F)C(F)(F)C(F)(F)F,inactive,–
